Four compounds from PubChem BioAssay can be followed below.

Experiment [1] is described as follows: compounds binding Alexa647 anti-His antibody – biochemical, small-molecule microarray, 635 nm fluorescence, artefact control for SMM control protein annotation, primary screen (AID 1128).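 Also: score merges feature fluorescence with signal-to-noise for each printed compound spot.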 To be noted: higher = more signal.
Experiment [2] deals with Human papillomavirus type 1a E7 protein (residues 1-88). Briefly: HPV1a E7 small-molecule binders, primary screen, biochemical, small-molecule microarray, residues 1-88, 635 nm (AID 1129). To be noted: small-molecule microarray binding, fluorescence 635 nm; higher = more signal.
Experiment [3] addresses Focal adhesion kinase 1 (Homo sapiens) (UniProt Q05397). Briefly: PTK2 protein binding on printed compound slides – biochemical, small-molecule microarray, 635/667 nm fluorescence, BSA, DTT, primary screen (AID 1130).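 Also: composite of spot emission at 667 nm and signal to noise over triplicate slides.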 To be noted: 635 nm fluorescence, higher = more signal.
The subject of experiment [4] is Fibrinogen (Alexa647-labelled). Briefly: Alexa647-fibrinogen binding to printed small molecules – biochemical, small-molecule microarray, 635/667 nm fluorescence, artefact control for SMM control-protein annotation, profiling panel (AID 1131).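 Also: z-score merges 667 nm fluorescence with per-spot signal-to-noise over triplicate slides.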 The note with it: fibrinogen-A647 binding fluorescence, higher = more signal.
In experiment [5] the target is Follistatin (Homo sapiens) (UniProt P19883). Briefly: FST protein binding to printed compounds – biochemical, small-molecule microarray, 635/667 nm fluorescence, primary screen (AID 1132). To be noted: 635 nm fluorescence, higher = more signal.
The target of experiment [6] is Fibroblast growth factor 2 (Homo sapiens) (UniProt P09038). Briefly: basic fibroblast growth factor binding to printed compounds – biochemical, small-molecule microarray, 635/667 nm fluorescence, primary screen (AID 1133). To be noted: FGF2, fluorescence 635/667, higher = more signal.
Experiment [7] can be described thus: JC-1 mitochondrial potential readout, lung cancer cells – cell-based, A549, JC-1 fluorescence, basal, 24 h, 100 nL, profiling panel (AID 1138).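 Also: A549 lung adenocarcinoma cells under basal conditions with no added stimulus; test concentration not given here.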 The note with it: higher = more signal.
Experiment [8] deals with Lefty1. Briefly: Lefty1 protein binding to printed compounds – biochemical, small-molecule microarray, 635/667 nm fluorescence, primary screen (AID 1139). To be noted: fluorescence 635/667, higher = more signal.
Experiment [9] has as its system wheat germ agglutinin (Triticum aestivum), Alexa647-labelled. Briefly: Alexa647-WGA lectin binding to printed small molecules – biochemical, small-molecule microarray, 635/667 nm fluorescence, artefact control for SMM control-protein annotation, profiling panel (AID 1140).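 Also: score merges 667 nm feature emission with signal to noise over triplicate slides.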 To be noted: WGA-A647 binding, 635 nm fluorescence, higher = more signal.
For experiment [10], the target named is Luciferin 4-monooxygenase (Photinus pyralis) (UniProt P08659). Briefly: inhibition of purified Photinus pyralis luciferase – biochemical, luminescence, purified enzyme, 2006 set, primary screen (AID 1141).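 Also: cell-free assay with purified firefly luciferase at 100 ng per well in PBS; test concentration not given here.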 To be noted: purified firefly luciferase, SteadyGlo luminescence, 30 min; higher = more signal, called active from +8 up or from −8 down.
Experiment [11] relates to Wnt5a (protein binding on small-molecule microarray). Briefly: small molecules binding Wnt5a protein – biophysical, small-molecule microarray, 635/667 nm fluorescence, primary screen (AID 1142).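 Also: fluorescence read at 667 nm with signal to noise per printed feature.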 To be noted: 635 nm fluorescence, higher = more signal.
Experiment [12] can be described thus: ATP-based viability of Huh7 replicon cells – cell-based, CellTiter-Glo luminescence, basal, 48 h, cytotoxicity control for HCV replication inhibitor project, primary screen (AID 1143).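 Also: Huh7 hepatoma cells carrying a hepatitis C replication reporter with no stimulus; test concentration not given here.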 To be noted: higher = more signal, called active from +8 up or from −8 down.
Experiment [13] is described as follows: Pseudomonas biofilm growth suppression – PAO1 strain, BacTiter-Glo luminescence, LB-PBS, primary screen (AID 1144). The note with it: P. aeruginosa PAO1 biofilm, 12 h, higher = more signal.
Experiment [14] can be described thus: basal CRE-LacZ reporter activity in PC12 – cell-based, unstimulated, primary screen (AID 1145). The note with it: no forskolin, luminescence, 4.5 h, higher = more signal, called active from +8 up or from −8 down.
Experiment [15] in a line: forskolin-driven CRE-LacZ activity in PC12 – cell-based, CRE-LacZ reporter, forskolin-stimulated, primary screen (AID 1146).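 Also: PC12 cells with 6xCRE LacZ reporter stimulated by forskolin 10 µM; beta-galactosidase reporter signal reflecting CREB driven transcription.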 To be noted: luminescence, 4.5 h, higher = more signal, called active from +8 up or from −8 down.
For experiment [16], the target named is Streptavidin (Streptomyces avidinii) (UniProt P22629). Briefly: compounds binding control protein streptavidin – biophysical, small-molecule microarray, 635/667 nm fluorescence, artefact control for SMM compound annotation, primary screen (AID 1147).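 Also: signal reflects streptavidin binding to arrayed compounds as a control protein.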 The note with it: higher = more signal.
Experiment [17] is described as follows: probe aInhba binding on compound microarray – biochemical, small-molecule microarray, 635/667 nm fluorescence, primary screen (AID 1148).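 Also: score merges 667nm spot fluorescence with signal-to-noise for antibody binding to printed compounds.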 The note with it: higher = more signal.
For experiment [18], the target named is Torsin-1A (Homo sapiens) (UniProt O14656). Briefly: TOR1A wild-type binding on microarray – cell lysate, small-molecule microarray, lysate, 635/667 nm, primary screen (AID 1149). To be noted: COS7 hTOR1A-WT lysate, 635 nm fluorescence, higher = more signal.
Experiment [19] shares this target. Briefly: torsin A mutant lysate binding on microarrays – cell lysate, small-molecule microarray, COS7 lysate, 635/667 nm fluorescence, primary screen (AID 1150).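 Also: score pools 667 nm emission and signal to noise measuring lysate protein binding.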 To be noted: COS7 hTOR1A mutant lysate, 635 nm fluorescence, higher = more signal.
In experiment [20] the test system is Sonic hedgehog protein (Shh). Briefly: Sonic hedgehog microarray binding compounds – biochemical, small-molecule microarray, 635/667 nm fluorescence, primary screen (AID 1151).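 Also: Shh protein binding to compounds spotted on small-molecule microarray slides; score combines spot fluorescence intensity with signal-to-noise across triplicate slides.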 To be noted: 635 nm fluorescence, higher = more signal.

“And” between values parts separate entries of the source, which are not always exact repeats. Equal values may be shown once. The source made the active and inactive calls. Unless noted, no rule for the calls is given here.

Chain of Luciferin 4-monooxygenase (Photinus pyralis) (P08659 whole entry, looked up): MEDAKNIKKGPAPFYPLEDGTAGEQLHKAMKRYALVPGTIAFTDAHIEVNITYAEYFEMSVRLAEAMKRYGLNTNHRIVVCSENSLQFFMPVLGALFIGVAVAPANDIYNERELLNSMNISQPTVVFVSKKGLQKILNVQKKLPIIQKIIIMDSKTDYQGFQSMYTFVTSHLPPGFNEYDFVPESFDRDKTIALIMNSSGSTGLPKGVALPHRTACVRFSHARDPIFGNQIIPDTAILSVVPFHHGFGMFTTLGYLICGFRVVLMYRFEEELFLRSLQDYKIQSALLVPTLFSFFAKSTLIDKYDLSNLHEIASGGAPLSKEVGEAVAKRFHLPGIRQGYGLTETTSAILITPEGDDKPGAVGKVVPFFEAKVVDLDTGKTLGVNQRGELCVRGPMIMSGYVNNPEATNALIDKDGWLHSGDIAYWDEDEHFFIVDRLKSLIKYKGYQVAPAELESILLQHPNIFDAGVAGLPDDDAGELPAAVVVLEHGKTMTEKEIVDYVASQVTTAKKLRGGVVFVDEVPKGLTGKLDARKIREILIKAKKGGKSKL
Chain of Torsin-1A (Homo sapiens) (O14656 whole entry, looked up): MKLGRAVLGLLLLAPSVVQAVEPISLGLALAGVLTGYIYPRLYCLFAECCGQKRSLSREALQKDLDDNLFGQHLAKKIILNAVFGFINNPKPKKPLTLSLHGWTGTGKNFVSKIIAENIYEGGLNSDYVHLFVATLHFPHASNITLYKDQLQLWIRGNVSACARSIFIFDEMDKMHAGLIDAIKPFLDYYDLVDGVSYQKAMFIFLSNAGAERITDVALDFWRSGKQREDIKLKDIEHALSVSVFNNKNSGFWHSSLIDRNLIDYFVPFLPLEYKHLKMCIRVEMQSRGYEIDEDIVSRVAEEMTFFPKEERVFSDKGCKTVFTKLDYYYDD
Chain of Streptavidin (Streptomyces avidinii) (P22629 whole entry, looked up): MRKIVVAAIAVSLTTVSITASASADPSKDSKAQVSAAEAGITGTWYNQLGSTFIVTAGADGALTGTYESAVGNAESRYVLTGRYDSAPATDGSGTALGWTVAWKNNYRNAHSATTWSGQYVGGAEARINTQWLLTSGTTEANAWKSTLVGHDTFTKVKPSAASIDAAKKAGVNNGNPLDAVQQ
Chain of Fibroblast growth factor 2 (Homo sapiens) (P09038 whole entry, looked up): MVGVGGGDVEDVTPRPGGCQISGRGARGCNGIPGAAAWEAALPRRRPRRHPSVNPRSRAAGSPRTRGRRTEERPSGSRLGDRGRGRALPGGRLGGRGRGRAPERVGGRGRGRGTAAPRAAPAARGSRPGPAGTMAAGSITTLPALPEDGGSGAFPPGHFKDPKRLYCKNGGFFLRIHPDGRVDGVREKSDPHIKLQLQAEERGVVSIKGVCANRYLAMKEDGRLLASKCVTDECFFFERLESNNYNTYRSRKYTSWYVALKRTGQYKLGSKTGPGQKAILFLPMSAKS
Chain of Focal adhesion kinase 1 (Homo sapiens) (Q05397 whole entry, looked up): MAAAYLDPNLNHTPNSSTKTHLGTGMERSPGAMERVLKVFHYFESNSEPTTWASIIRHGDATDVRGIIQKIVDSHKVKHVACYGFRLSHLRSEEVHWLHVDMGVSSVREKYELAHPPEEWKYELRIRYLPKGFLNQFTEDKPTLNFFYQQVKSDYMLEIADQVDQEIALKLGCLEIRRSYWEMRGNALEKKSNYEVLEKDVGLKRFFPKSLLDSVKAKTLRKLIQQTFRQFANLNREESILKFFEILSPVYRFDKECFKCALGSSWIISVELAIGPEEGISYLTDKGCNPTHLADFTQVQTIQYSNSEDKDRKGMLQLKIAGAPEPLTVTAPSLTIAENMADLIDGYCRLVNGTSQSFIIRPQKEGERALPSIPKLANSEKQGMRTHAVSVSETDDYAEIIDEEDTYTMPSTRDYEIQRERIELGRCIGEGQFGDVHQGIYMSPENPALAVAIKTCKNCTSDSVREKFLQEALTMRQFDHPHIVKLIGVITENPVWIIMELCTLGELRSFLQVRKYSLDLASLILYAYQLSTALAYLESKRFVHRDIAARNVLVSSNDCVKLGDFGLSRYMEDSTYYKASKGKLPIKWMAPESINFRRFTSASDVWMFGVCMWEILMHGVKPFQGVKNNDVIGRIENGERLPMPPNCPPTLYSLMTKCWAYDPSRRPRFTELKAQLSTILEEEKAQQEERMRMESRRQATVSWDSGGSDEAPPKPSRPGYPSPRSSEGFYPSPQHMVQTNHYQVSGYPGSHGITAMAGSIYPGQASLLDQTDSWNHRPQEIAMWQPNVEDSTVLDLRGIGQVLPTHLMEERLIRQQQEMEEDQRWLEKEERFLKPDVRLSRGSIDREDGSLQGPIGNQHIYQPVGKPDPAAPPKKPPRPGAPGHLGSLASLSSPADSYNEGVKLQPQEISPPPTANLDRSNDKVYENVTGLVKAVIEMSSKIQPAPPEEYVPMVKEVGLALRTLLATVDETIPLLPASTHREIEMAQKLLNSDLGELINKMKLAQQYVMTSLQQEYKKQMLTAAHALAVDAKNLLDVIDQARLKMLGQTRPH
Chain of Follistatin (Homo sapiens) (P19883 whole entry, looked up): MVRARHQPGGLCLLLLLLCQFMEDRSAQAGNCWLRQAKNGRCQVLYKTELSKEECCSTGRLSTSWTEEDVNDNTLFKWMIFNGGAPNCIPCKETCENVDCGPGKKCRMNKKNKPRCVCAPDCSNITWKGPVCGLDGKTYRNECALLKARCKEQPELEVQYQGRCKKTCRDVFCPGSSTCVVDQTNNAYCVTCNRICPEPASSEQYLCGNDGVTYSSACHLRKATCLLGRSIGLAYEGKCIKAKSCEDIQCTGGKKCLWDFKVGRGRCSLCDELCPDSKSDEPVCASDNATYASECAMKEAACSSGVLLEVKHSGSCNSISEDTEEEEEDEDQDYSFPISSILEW

Take `CC(C)=NOC[C@@H](O)COCc1ccco1`: the composite z-score in experiment [1] is 1.27; in [2], -1.73; in experiment [3], -0.395; in [4], -1.83; in experiment [5], 0.112; in experiment [6], 0.782. For the same compound, the composite z-score was -0.181 in [8]; -0.988 in experiment [9]; -0.0761 in [11]; -0.499 in experiment [16]; -0.003 in experiment [17]; -0.469 in experiment [18]. Also, the composite z-score in experiment [19] was 2.08; in experiment [20], 0.712. Moreover, the z-score is 0.354 in [7]; -1.28 (inactive) in [10]; 0.326 (inactive) in experiment [12]; -0.209 (inactive) in [13]; -1.71 (inactive) in experiment [14]; -0.619 (inactive) in experiment [15].

Take `CO[C@H]1COC(=O)CC=C[C@@H](C)COC(=O)[C@H](CCSC)NC(=O)CC=C[C@@H]1C`: the composite z-score is 0.512 and -0.138 in experiment [1]; -0.375 and -0.74 in experiment [2]; 0.285 and -0.776 in [3]; -1.19 and -1.63 in experiment [4]; 1.5 and 1.58 in experiment [5]; 1.97 and 1.78 in experiment [6]. Moreover, the composite z-score was 1.79 and 1.82 in experiment [8]; -0.353 and -1.42 in experiment [9]; 0.748 and 0.382 in experiment [11]; -0.909 and -1.04 in [16]; -0.0645 and -0.341 in experiment [17]; 3.27 and 3.04 in experiment [18]. The composite z-score is 3.74 and 3.09 in [19]; 1.74 and 2.35 in [20]. Moreover, the z-score was -1.26 and 0.523 in experiment [7]; -0.142 (inactive) and -0.463 (inactive) in experiment [10]; -1.11 (inactive) and -1.94 (inactive) in experiment [12]; -0.2 (inactive) in [13]; -0.473 (inactive) and 0.882 (inactive) in [14]; -0.367 (inactive) and -0.742 (inactive) in [15].

As to `COC(=O)C1=C(C)N(Cc2ccccc2)C2=C(C(C)=O)[C@H](c3ccccc3)[C@@](O)(C(=O)OC)C(=O)N2[C@@H]1c1ccccc1`, the composite z-score is 0.313 and -0.605 in experiment [1]; 1.06 and -0.558 in [2]; 0.113 and -0.651 in experiment [3]; 0.963 and 0.0691 in experiment [4]; 0.764 and -0.238 in experiment [5]; 0.745 and 0.282 in [6]. The composite z-score is 0.638 and -0.0574 in experiment [8]; 0.493 and -0.348 in experiment [9]; 0.142 and -0.0685 in experiment [11]; 0.499 and -0.212 in experiment [16]; 0.105 and -0.171 in experiment [17]; 0.576 and -0.313 in [18]. Besides, the composite z-score in experiment [19] was 0.9 and -0.211; in experiment [20] it was 0.686 and 0.16. The z-score was 3.76 and 1.44 in [7]; -1.12 (inactive) and -2.89 (inactive) in [10]; -0.912 (inactive) and -3.17 (inactive) in experiment [12]; -1.5 (inactive) in experiment [13]; 1.1 (inactive) and 0.916 (inactive) in experiment [14]; -0.213 (inactive) and -0.284 (inactive) in [15].

As for `C=CCN(C(=O)C(c1cccs1)N(C(=O)/C=C\C(=O)O)C(C)(C)CO)c1ccc(OC)cc1` (stereo not given), the composite z-score is -1.01 and -0.0442 in [1]; -0.392 and -0.41 in experiment [2]; -0.675 and 1.18 in [3]; -0.809 and -1.04 in experiment [4]; -1.7 and -1.17 in [5]; -0.855 and -0.862 in [6]. For the same compound, the composite z-score in [8] is -1.22 and -0.566; in experiment [9], -0.747 and -0.0298; in experiment [11], -0.0325 and -0.446; in experiment [16] it was -1.19 and -0.56; in [17], -0.061 and -0.0371; in [18], -1.58 and -0.301. Also, the composite z-score was -0.269 and 1.24 in [19]; -0.763 and -0.121 in [20]. The z-score in [7] was 1.11 and 1.74; in [10], -2.86 (inactive) and -5.74 (inactive); in experiment [12], -1.8 (inactive) and -0.679 (inactive); in experiment [13], -1.09 (inactive); in [14] it was -0.488 (inactive) and -0.619 (inactive); in [15] it was -1.07 (inactive) and 0.149 (inactive).
